Results published in PubChem BioAssay (EPA / NIEHS).
Results filed as inconclusive are left out. Calls of active or inactive are those of the source. The calls were made as follows, unless noted: active = hit-call score of the fitted dose curve at least 0.9, where 1 is the maximum; inactive = score below 0.9.

What was measured:
[1] = IUF_NPC2a_radial_glia_migration_72hr: Leibniz Research Institute for Environmental Medicine (IUF) 72-hour Neural Progenitor Cell Migration Assay for Radial Glia Migration (NPC2a) (AID 2284299)
Summary of the method: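 Spheres of human primary neural progenitors migrate on poly-D-lysine/laminin under compound exposure at 37C, 5% CO2. The 72 h radial glia migration distance comes from brightfield images, measured manually.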

[2] = IUF_NPC2b_neuronal_migration_120hr: Leibniz Research Institute for Environmental Medicine (IUF) 120-hour Neural Progenitor Cell Migration Assay for Neuron Migration (NPC2b) (AID 2284300)
Summary of the method: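 Neurons identified by TUBB3 immunostaining and Hoechst nuclei; migration distance measured automatically on fixed wells at 120 h, normalized to glia migration. Exposure spanned five days of differentiation in N2 medium, seven test concentrations.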

[3] = IUF_NPC3_neuronal_differentiation_120hr: Leibniz Research Institute for Environmental Medicine (IUF) 120-hour Neuronal Differentiation Assay (NPC3) (AID 2284301)
Summary of the method: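 hNPC spheres, PDL/laminin, DMEM/F12 3:1 + 1% N2, 37C, 5% CO2; 7 concentrations + solvent control, 5 d exposure, half-change day 3. Fix 120 h; TUBB3/Hoechst ICC, CNN neuron calling; % neurons vs nuclei, DMSO-normalized.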

[4] = IUF_NPC4_neurite_length_120hr: Leibniz Research Institute for Environmental Medicine (IUF) 120-hour Neuronal Morphology Assay for Neurite Length (NPC4) (AID 2284302)
Summary of the method: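 hNPC spheres (0.3 mm, fetal brain GW 16-19) on PDL/laminin, DMEM:F12 3:1 + 1% N2, 37C 5% CO2; 7 concs + solvent control, day 0-5, half medium change d3; fix 120 h, TUBB3 ICC, mean neurite length um vs DMSO.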

[5] = IUF_NPC4_neurite_area_120hr: Leibniz Research Institute for Environmental Medicine (IUF) 120-hour Neuronal Morphology Assay for Neurite Area (NPC4) (AID 2284305; active = hit-call score of the fitted dose curve at least 0.9, where 1 is the maximum)
Summary of the method: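 hNPC spheres on PDL/laminin, N2 medium, 37C/5% CO2; dosed day 0, half-medium refresh day 3; fixed 120 h; TUBB3/Hoechst ICC, high-content imaging; neurite area = mean pixels per neuron (nuclei excluded); DMSO baseline, max 0.1%.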

[6] = IUF_NPC2-5_cytotoxicity_72hr: Cytotoxicity Assessment at 72 hours in the Leibniz Research Institute for Environmental Medicine (IUF) Neural Progenitor Cell Migration and Differentiation Assay for Cytotoxicity (NPC2-5) (AID 2284306; active = hit-call score of the fitted dose curve at least 0.9, where 1 is the maximum;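 also: LDH release into supernatant measured by resorufin fluorescence marking membrane damage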)
Summary of the method: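 hNPC spheres (0.3 mm), PDL/laminin, DMEM/F12 3:1 + 1% N2; cpd from d0, 7 concs + SC, DMSO max 0.1%; half-medium refresh d3. Readout: supernatant LDH via resorufin fluorescence (RFU), 72 h; gain-of-signal fit.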

[7] = IUF_NPC2-5_cytotoxicity_120hr: Cytotoxicity Assessment at 120 hours in the Leibniz Research Institute for Environmental Medicine (IUF) Neural Progenitor Cell Migration and Differentiation Assay (NPC2-5) (AID 2284307; active = hit-call score of the fitted dose curve at least 0.9, where 1 is the maximum;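 as to AC50: LDH released into supernatant as membrane damage marker via resorufin fluorescence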)
Summary of the method: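 Fluorescence (RFU) from LDH-driven resazurin reduction in medium supernatants measured loss of membrane integrity after 120 h of compound exposure of differentiating primary human neural progenitor spheres on an extracellular matrix.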

[8] = IUF_NPC2-5_cell_number_120hr: Cell Number Assessment at 120 hours in the Leibniz Research Institute for Environmental Medicine (IUF) Neural Progenitor Cell Migration and Differentiation Assay (NPC2-5) (AID 2284308);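 also: count of Hoechst-stained nuclei in migration zone around plated human neural progenitor spheres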
Summary of the method: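 Cell number is taken as all Hoechst-positive nuclei detected in the area into which cells migrate out of the sphere, scored at 120 h and referenced to DMSO solvent control, which was kept at no more than 0.1%.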

CD69, CD69 (gene 969) = assay: BSK_LPS_CD69: BioMAP Diversity Plus: LPS Assay for CD69 Biomarker Activity (AID 2284303); settings: primary human HUVEC with PBMC
Summary of the method: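 CD69 surface levels were read by ELISA after 24 h chemical treatment of an LPS-stimulated HUVEC plus PBMC co-culture; positive-direction fit against DMSO vehicle.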

[9] = IUF_NPC5_oligodendrocyte_differentiation_120hr: Leibniz Research Institute for Environmental Medicine (IUF) 120-hour Oligodendrocyte Differentiation Assay (NPC5) (AID 2284304; active = hit-call score of the fitted dose curve at least 0.9, where 1 is the maximum;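 also: primary human fetal neural progenitor spheres plated to migrate and differentiate; share of O4-positive cells among Hoechst nuclei found by CNN image analysis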)
Summary of the method: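 Human primary NPC neurospheres migrating and differentiating on laminin for 120 h under continuous compound exposure (serial dilution, solvent control). Endpoint: percent O4+ oligodendrocytes among Hoechst nuclei, detected by CNN image analysis, with DMSO as negative control.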

Measured: AC50

CNC(=O)CSP(=O)(OC)OC
not listed: CD69, CD69 (gene 969) | [9]
inactive: all other assays above

OCCCCO
inactive: CD69, CD69 (gene 969)

Cc1ccccc1OP(=O)(Oc1ccccc1C)Oc1ccccc1C
active: [9] 6.47 µM
not listed: [7] | CD69, CD69 (gene 969)
inactive: all other assays above

CCOCn1c(-c2ccc(Cl)cc2)c(C#N)c(Br)c1C(F)(F)F
active: [1] 36.6 µM | [2] 35.4 µM | [3] 5.42 µM | [4] 14.4 µM | [9] 5.56 µM | [5] 13.4 µM | [6] 50 µM | [7] 41.7 µM | [8] 84.8 µM

O=S1OC[C@@H]2[C@H](CO1)[C@]1(Cl)C(Cl)=C(Cl)[C@@]2(Cl)C1(Cl)Cl (some centres not stated)
active: [9] 0.789 µM
not listed: CD69, CD69 (gene 969)
inactive: all other assays above

CCCCOC(=O)COC(=O)c1ccccc1C(=O)OCCCC
inactive: CD69, CD69 (gene 969)

CC(C)[C@@H](Nc1ccc(C(F)(F)F)cc1Cl)C(=O)OC(C#N)c1cccc(Oc2ccccc2)c1 (some centres not stated)
active: [3] 1.92 µM | [9] 3.8 µM
not listed: CD69, CD69 (gene 969)
inactive: all other assays above

CS(=O)(=O)c1ccc(C(=O)C2C(=O)CCCC2=O)c(Cl)c1COCC(F)(F)F
not listed: CD69, CD69 (gene 969)
inactive: all other assays above

CC1(C)[C@H](C(=O)O[C@H](C#N)c2cccc(Oc3ccccc3)c2)[C@@H]1/C=C(\Cl)C(F)(F)F
active: [9] 0.983 µM | [8] 0.586 µM
not listed: CD69, CD69 (gene 969)
inactive: all other assays above

Cc1cc(C(F)(C(F)(F)F)C(F)(F)F)ccc1NC(=O)c1cccc(I)c1C(=O)NC(C)(C)CS(C)(=O)=O
active: [9] 4.22 µM | [7] 1.5 µM
not listed: CD69, CD69 (gene 969)
inactive: all other assays above

OC(Cc1ccccc1Cl)(Cn1[nH]cnc1=S)C1(Cl)CC1 (configuration not stated)
inactive: [2] | [6] | [8]
active: [1] 36 µM | [3] 17.5 µM | [4] 36.1 µM | [9] 0.507 µM | [5] 40.3 µM | [7] 126 µM

O=C(Cc1ccccc1)OCCc1ccccc1
inactive: CD69, CD69 (gene 969)
